CHRM1 agonist = activates human CHRM1 receptor. P11229. CHO-K1 hM1, Fluo-8 calcium fluorescence, agonist mode; 0% DMSO, 100% acetylcholine EC100. activation, % at 3 µM. actives 0.33% (n = 360,000). AID 588814;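 active = activation above the run's mean compound activation plus 3 SD, cut at about 16% in these data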;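 also: peak over basal fluorescence ratio within a 140 s kinetic read after compound addition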
Target sequence (P11229 whole entry, looked up): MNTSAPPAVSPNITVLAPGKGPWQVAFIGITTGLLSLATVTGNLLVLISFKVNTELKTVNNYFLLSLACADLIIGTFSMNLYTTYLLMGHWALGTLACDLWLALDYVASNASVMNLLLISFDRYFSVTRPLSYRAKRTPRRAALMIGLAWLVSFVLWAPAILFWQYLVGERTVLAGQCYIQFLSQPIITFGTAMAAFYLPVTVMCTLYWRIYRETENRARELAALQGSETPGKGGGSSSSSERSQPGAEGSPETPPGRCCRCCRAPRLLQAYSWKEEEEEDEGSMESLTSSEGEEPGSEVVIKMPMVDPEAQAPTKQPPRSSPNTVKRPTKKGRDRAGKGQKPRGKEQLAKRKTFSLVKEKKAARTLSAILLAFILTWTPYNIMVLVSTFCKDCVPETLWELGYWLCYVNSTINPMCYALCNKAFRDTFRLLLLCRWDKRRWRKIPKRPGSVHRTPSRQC
CHRM1 antagonist = antagonists of human M1 muscarinic receptor; CHO-K1 hM1, Fluo-8 calcium fluorescence, ACh EC80 antagonist; inhibition, % at 3 µM; actives 1.3% (n = 360,000); AID 588852;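 active = percent inhibition above its own plate's cutoff, namely the mean of that plate's compound wells plus 3 SD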;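 also: peak over basal fluorescence ratio during 140 s after agonist addition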
CHO-K1 Ca ag = nonselective activator or artifact in parental CHO-K1 cells | Fluo-8 calcium fluorescence; scaled to maximal ATP response, vehicle zero | activation, % at 3 µM | actives 0.48% (n = 360,000) | AID 602248; in the data active = activation above about 15%;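 also: untransfected CHO-K1 host cells lacking M1 receptor as counterscreen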
CHO-K1 Ca antag = nonselective inhibitor or artifact in parental CHO-K1 cells; ATP-induced calcium, Fluo-8 fluorescence; inhibition, % at 3 µM; actives 0.6% (n = 360,000);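 active = inhibition above a per-plate cutoff, the plate's mean sample inhibition plus 3 SD, cut at about 24% in these data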
CHRM1 PAM = positive allosteric modulators of human M1 muscarinic receptor | actives 0.088% (n = 360,000) | activation, % at 3 µM | CHO-K1 hM1, Fluo-8 calcium fluorescence, ACh EC20; 0% = ACh EC20, 100% = maximal ACh | P11229 | AID 588819; in the data active = activation above about 19%, passing the limit was not always enough
CHO-K1 Ca PAM = M1 PAM counterscreen hit in parental CHO-K1 cells; actives 0.02% (n = 360,000); AID 602247; activation, % at 3 µM; ATP EC20, Fluo-8 calcium fluorescence; 0% at ATP EC20, 100% at ATP max;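 active = activation above the run cutoff, the mean activation of all test compounds plus 3 SD, cut at about 40% in these data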;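 also: peak over basal fluorescence ratio in a 140 s read after ATP addition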
Hits are given with their value; – = inactive; · = not tested or not shown. In the library only some 2.3% were active in any assay of this set; here they are far more common.

SMILES | CHRM1 agonist | CHRM1 antagonist | CHO-K1 Ca ag | CHO-K1 Ca antag | CHRM1 PAM | CHO-K1 Ca PAM
CN(c1ccc([N+](=O)[O-])cc1)c1cc2c(c3c1ccn3C)C1CCC2C1 (stereo not drawn) | – | – | – | – | – | –
CCOC(=O)C1CCN(C(=O)COC(=O)/C=C/c2ccccc2)CC1 | – | – | – | – | – | –
NC1=NC[C@@H](CC2CCCCC2)N1CCc1cc(C(F)(F)F)cc(C(F)(F)F)c1 | – | 35 | – | – | – | –
COC(=O)CCCCCCCCCC[N+]1(C)CCCCC1 | – | 64 | – | – | – | –
Cc1noc(C)c1S(=O)(=O)N(C)C[C@H]1Oc2ccc(NC(=O)Cn3cnnn3)cc2C(=O)N([C@H](C)CO)C[C@@H]1C | – | – | – | – | – | –
C/C(=N\N1CCCCC1)c1ccccc1O | 22 | – | – | – | – | –
CCCC(=O)N1CCC1(C)C(=O)Nc1ccc(OC)c(OC)c1 (stereo not drawn) | – | – | – | – | – | –
CC(SCc1ccccc1)C(=O)Nc1ccc(F)cc1 (stereo not drawn) | – | – | – | – | – | –
Cc1ccc(Nc2nc(N)nc(N)c2N=O)cc1Cl | · | · | 36 | – | · | –
COc1ccc(S(=O)(=O)NC(=O)C2(C)CCN2C(=O)Cc2ccccc2Cl)cc1 (stereo not drawn) | – | – | – | – | – | –
Cc1ccc(-n2c(-c3ccccc3)c[n+]3c2CCc2ccccc2-3)c(C)c1 | – | 55 | – | – | – | –
Cn1c(=O)c(C#N)c(-c2ccc(F)cc2)c2cc(C(=O)c3cc(Cl)cc(Cl)c3O)cnc21 | – | 31.4 | – | – | – | –
CC(C)(C)S(=O)N1Cc2cc(C(=O)N[C@@H]3CCN(Cc4ccccc4)C3)nc(-c3cccc(-c4cc5ccccc5o4)c3)c2[C@@H]1CCO (stereo partly drawn) | – | – | – | – | – | –
CCCCNC(=S)NC(=O)c1ccc([N+](=O)[O-])cc1 | – | – | – | – | – | –
CCOC(=O)N1CCC(NC(=O)C2CCCN(Cc3nc(-c4cccc(Cl)c4)oc3C)C2)CC1 (stereo not drawn) | – | 37 | – | 30 | – | –
COc1cccc(-c2cccc3c2NC(=O)C3(C)Cc2cccc(F)c2)c1 (stereo not drawn) | – | – | – | – | – | –
CCN(CC)CCOC(=O)c1ccc(NC(=O)C2(c3ccccc3)CCCC2)cc1 | – | 46 | – | – | – | –
Cc1c(C(=O)N2CCN(S(=O)(=O)c3ccccc3F)CC2)oc2c(Cl)cccc12 | 16 | – | – | – | – | –
Cc1ccc(-c2csc(C(O)c3ccc(F)c(F)c3)n2)cc1C (stereo not drawn) | – | – | – | – | – | –
CCOc1ccccc1N(C(=O)Nc1cccc(Cl)c1)C1=NC(C)CS1 (stereo not drawn) | – | – | – | – | – | –
NC(=O)c1ccsc1NC(=O)COC(=O)c1cnccn1 | – | – | – | – | – | –
CN(CC(=O)NCC(=O)Nc1ccc(F)cc1)CC(=O)Nc1ccc(Cl)c(C(F)(F)F)c1 | – | – | – | – | – | –
CN1/C(=C/C=C(C#N)C#N)C(C)(C)c2ccccc21 | – | – | – | – | – | –
COC(=O)c1cccc(C(=O)N2CCC(CO)(Cc3ccccc3Cl)CC2)c1 | – | – | – | – | – | –
O=C(Nc1ccccc1F)c1csc([C@@H]2C[C@H](O)[C@@H](CO)O2)n1 | – | – | – | – | – | –
SMILES | CHRM1 agonist | CHRM1 antagonist | CHO-K1 Ca ag | CHO-K1 Ca antag | CHRM1 PAM | CHO-K1 Ca PAM
O=C(COC(=O)c1ccc(F)cc1Cl)NC1CC1 | – | – | – | – | – | –
Cc1ccc(/C=N/NC(=O)c2nnn(-c3nonc3N)c2-c2cccs2)cc1 | 69 | – | 33 | – | – | –
CN1c2ccccc2Oc2nnc(Cl)cc21 | – | – | – | 27 | – | –
CCOc1ccc(N(C)S(=O)(=O)c2ccc(C)c(C(=O)N3CCN(Cc4ccc5c(c4)OCO5)CC3)c2)cc1 | – | – | – | – | – | –
O=c1c2cc(F)ccc2sn1-c1ccccc1Cl | – | – | – | – | – | –
CCCCNC(=S)Nc1ccc([N+](=O)[O-])cc1 | – | 26.6 | – | 34.4 | – | –
C[C@H](CO)N1C[C@H](C)[C@H](CN(C)S(C)(=O)=O)OCc2cnnn2CCCC1=O | – | – | – | – | – | –
CCc1c(O)nc(SCC(=O)Nc2ccccc2)n(-c2ccccc2C)c1=O | – | – | – | – | 29 | –
O=C(COc1ccc2c(-c3ccccc3)cc(=O)oc2c1)Nc1ccc(CCO)cc1 | – | – | 18 | 26 | – | –
COC(CNC(=O)C1CCCN(S(=O)(=O)c2c(C)noc2/C=C/c2cccs2)C1)OC (stereo not drawn) | – | – | 15 | – | – | –
COc1ccnc(Oc2ccccc2)c1C(N)=O | – | – | – | 26.7 | – | –
CCOc1ccccc1C1C2C(=O)N(c3ccccc3)C(=O)C2ON1c1ccccc1 (stereo not drawn) | – | 27.6 | – | – | – | –
CCN(CC)C(=O)C1=C(C)N(Cc2ccc(OC)cc2)C(=O)C(CC(=O)NC2CCCC2)C1 (stereo not drawn) | – | – | – | – | – | –
Cc1ccc(Cn2c(CN(C)Cc3ccccc3)nc3c2c(=O)n(C)c(=O)n3C)cc1 | 16 | – | – | – | – | –
COc1ccccc1S(=O)(=O)N(C)C[C@@H]1Oc2cc(C#CCC(C)C)ccc2S(=O)(=O)N([C@H](C)CO)C[C@@H]1C | – | – | – | 34 | – | –
COc1ccc(N(CC(=O)Nc2ccc(OC)c(Cl)c2)S(=O)(=O)c2c(C)noc2C)cc1 | – | – | – | – | – | –
Cc1ccc([C@@H]2C[C@H]3[C@@H](CN2S(=O)(=O)c2ccc(C)cc2)C(=O)C[C@@H](c2ccc(Cl)cc2)N3S(=O)(=O)c2ccc(C)cc2)cc1 | – | – | – | – | – | –
COc1cccc(-c2cnc(C(O)c3cc(C)c(OC)c(C)c3)[nH]2)c1 (stereo not drawn) | – | – | – | – | – | –
C[C@@H]1CN([C@H](C)CO)C(=O)c2cc(-c3ccc(C(=O)N(C)C)cc3)cnc2O[C@@H]1CN(C)C(=O)c1cccnc1 | – | – | – | – | – | –
OC[C@H]1O[C@@H](O[C@@H]2[C@@H](CO)O[C@@](O)(CO)[C@H]2O)[C@H](O)[C@@H](O)[C@H]1O | – | – | – | 26.9 | – | –
c1cc(-c2ccc(N3CCOCC3)cc2)n2cnnc2c1 | – | – | – | – | – | –
Nc1nc(N)c(Br)c(Nc2ccc(Cl)c(Cl)c2)n1 | – | – | – | – | – | –
O=C(Nc1ccccc1)Nc1ccc(S(=O)(=O)N2CCCCC2)cc1 | – | – | – | 23.9 | – | –
CCOc1ccc(-c2c(C(=O)N/N=C/c3c[nH]c4ccccc34)nnn2-c2nonc2N)cc1 | – | – | – | 25 | – | –
Cc1cc(C)c(N=C2SCC(=O)N2Cc2ccco2)c(C)c1 | – | – | – | – | – | –
